From PubChem
Shown are actives, neighbours in structure and some others; about 3.1% of the full set was active somewhere.
VDR inhibitor: Inhibitors of the vitamin D receptor (VDR): qHTS. Vitamin D3 receptor (Homo sapiens), P11473. VDR-SRC2-3 peptide fluorescence polarization, 2 h. Potency, µM, hits mostly inhibitors. 0.93% of 400,000 active. AID 504847, 2011
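Measured by FP: displacement of SRC2-3 coactivator peptide from VDR by library compounds, following a two-hour ambient incubation.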
PI4K2A inh: qHTS for small molecular inhibitors of PI4K2A | activity change, negative = inhibition, % at 76.9 µM | purified PI4K2A, ADP-Glo luminescence, 1 h; stronger effect = lower value | 0.13% of 420,000 active; in the data active = activity change below about -50%; inconclusive = mostly about -30% to -49%
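ADP-Glo luminescence measured ADP generated by PI4K2A enzyme (4 ug/mL before mixing) with 1.2 mM PI substrate (pre-mix) and 300 microM ATP (pre-mix). Tris pH7.5 buffer with MgCl2, Triton X-100; 1 h reaction at ambient temperature.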
PLK1 PBD inh: qHTS for Inhibitors of PLK1-PDB (polo-like kinase 1 - polo-box domain): Primary Screen; Plk1 PBD binding of FITC phosphopeptide, fluorescence polarization; 2.8% of 360,000 active; Serine/threonine-protein kinase PLK1 (Homo sapiens), P53350; AID 720504, 2013; Potency, µM, usual class: inhibitors; also: series mostly up to about 57 µM; nearly all actives have a fitted effect of over 65% in size
GLS inhibitor: qHTS for Inhibitors of Glutaminase (GLS); Glutaminase kidney isoform, mitochondrial (Homo sapiens), O94925; GLS enzymatic activity, qHTS titration; Potency, µM (highest dose often 45.5 µM), hits mostly inhibitors; 0.21% of 410,000 active; AID 624170, 2012
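Glutamate formation by hKGA was monitored fluorometrically using coupled glutamate oxidase, HRP and Amplex Red. Substrate was added as 1 mM L-glutamine solution; incubation was 30 min at RT after an initial read.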
KAT2A inh: qHTS Assay for Inhibitors of GCN5L2. Histone acetyltransferase KAT2A (Homo sapiens), Q92830. GCN5L2 HAT assay, ThioGlo1 CoA-SH fluorescence. Potency, µM (titrated, usually from 58.9 µM), actives largely listed as inhibitors. 0.21% of 390,000 active
Target sequence (Q92830 whole entry, looked up): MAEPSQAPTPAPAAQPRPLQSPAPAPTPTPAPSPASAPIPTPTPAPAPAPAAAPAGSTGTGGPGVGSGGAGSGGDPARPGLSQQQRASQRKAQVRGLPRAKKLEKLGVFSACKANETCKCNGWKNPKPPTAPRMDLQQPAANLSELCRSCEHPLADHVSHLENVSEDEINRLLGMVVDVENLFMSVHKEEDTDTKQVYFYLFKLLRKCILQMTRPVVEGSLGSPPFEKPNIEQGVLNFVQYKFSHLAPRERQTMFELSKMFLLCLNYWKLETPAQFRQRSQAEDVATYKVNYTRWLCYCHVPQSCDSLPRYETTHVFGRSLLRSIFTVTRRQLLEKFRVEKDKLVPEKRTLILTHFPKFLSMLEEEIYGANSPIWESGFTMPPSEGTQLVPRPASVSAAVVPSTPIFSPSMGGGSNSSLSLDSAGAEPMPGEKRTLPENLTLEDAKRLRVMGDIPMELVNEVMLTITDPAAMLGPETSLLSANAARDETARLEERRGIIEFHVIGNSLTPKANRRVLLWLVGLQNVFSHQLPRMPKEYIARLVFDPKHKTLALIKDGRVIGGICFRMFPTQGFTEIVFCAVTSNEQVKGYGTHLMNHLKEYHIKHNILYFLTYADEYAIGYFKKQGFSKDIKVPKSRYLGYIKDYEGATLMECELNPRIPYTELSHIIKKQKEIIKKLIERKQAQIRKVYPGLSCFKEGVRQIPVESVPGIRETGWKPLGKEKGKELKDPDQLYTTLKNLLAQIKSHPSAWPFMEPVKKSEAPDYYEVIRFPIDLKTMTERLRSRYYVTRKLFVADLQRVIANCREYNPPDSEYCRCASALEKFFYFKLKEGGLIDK
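qHTS, 1536-well. 20nM enzyme, pH 7.5 HEPES/EDTA/Tween-20 buffer; 15 min compound preinc., RT. Start: 75uM H3(1-25), 70uM AcCoA, 50uM ThioGlo1. Read Ex340/Em540 at t=0 (autofluorescence flag) and t=20 min.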
Hits are given with their value; - = inactive; ? = inconclusive; . = no result given. Unless noted, calls follow the shape of the dose curve; as a rule, active = well fitted curve in the direction sought with a large enough effect; inconclusive = small, poorly fitted or top-dose-only effect, or another doubt; inactive = no such curve, though single readings can be large; an effect the other way counts as inactive or inconclusive.

SMILES	VDR inhibitor	PI4K2A inh	PLK1 PBD inh	GLS inhibitor	KAT2A inh
Cc1ccc(C(=O)CC(=O)c2ccccc2)cc1	-	-	-	-	-
Cc1ccc(CNC(=O)CCS(=O)(=O)c2cc3c(cc2Cl)NC(=O)CO3)cc1	?	-	27µM	-	-
CCc1nnn2c1Cn1c3ccccc3c(=O)n1[C@@H](C)C2	.	-	.	.	.
Cc1ccc(-c2nc3sc(CCNS(=O)(=O)c4cc(F)ccc4F)c(C)n3n2)cc1	-	-	.	-	-
Cc1ccc(-c2c3c([nH]c(=S)c2C#N)CCCC3)o1	?	-	12µM	?	-
CC(C)(C)c1ccc(-c2nc3[nH]c(=O)cc(NC(=O)c4ccco4)n3n2)cc1	-	-	24µM	-	-
COc1ccc(NS(=O)(=O)c2cc(NC(=O)c3ccc(C)o3)ccc2N2CCCCC2)cc1	-	-	-	-	-
CCOC(=O)[C@]12CCCC3=C1N(CCC3)C(=O)[C@@H](CC(=O)NCCC(C)C)C2	.	-	.	.	.
COc1ccc(-n2c(=S)[nH]c3sc4c(c3c2=O)CCN(C)C4)cc1	.	.	.	.	-
COc1ccc(N2CCN(CCCNC(=O)CCc3ccc(F)cc3)CC2)cc1	.	-	.	.	.
C[C@H](N)CCCP(=O)(O)O	-	.	.	.	-
COc1cccc(CNc2ccc3[nH]c(=O)[nH]c3c2)c1OCc1ccc(F)cc1	-	-	-	-	-
Cc1cccc(NC(=O)/C(C#N)=C/c2cccc([N+](=O)[O-])c2)n1	?	-	27µM	-	-
Cc1cc(=O)oc2c3c(cc(OCC(=O)N[C@@H](C)C(=O)O)c12)OC(C)(C)CC3	-	-	-	-	-
CCCCCCCC/C=C\CCCCCCCC(=O)NCCO	-	-	-	-	-
CC(NC(=O)Cn1cc(C(=O)C2CC2)c2ccccc21)c1ccccc1 (centres undefined)	-	-	30µM	-	-
COc1ccc(NC(=O)CSc2nnc(-c3cccs3)o2)cc1Cl	.	-	.	.	.
Cc1ccccc1NC(=O)CN1C(=O)C2C3CC(C(Br)C3Br)C2C1=O (centres undefined)	79µM	-	4.7µM	-	-
COc1cc(C(=S)N(C)C)ccc1O	-	-	9.47µM	-	-
COc1ccc(-c2nnc3ccc(SC(C)C)nn23)cc1OC	-	.	.	.	.
Cc1ccc(NC(=O)OC2CC3CC2[C@H]2CCCCN2[C@H]3Cc2ccccc2)cc1 (some centres undefined)	.	-	.	.	.
O=c1ccc(NS(=O)(=O)c2ccccc2Cl)cn1Cc1ccc(Cl)c(Cl)c1	15.8µM	-	-	-	-
N#CCSc1nc2c(cc1C#N)CCCC2	-	-	-	-	-
O=C(c1ccc2c(=O)n(CC3CCCO3)c(=S)[nH]c2c1)N1CCN(C(=O)c2ccco2)CC1 (centres undefined)	-	.	.	.	.
CC(=O)c1sc(C(=O)O)c(-c2ccco2)c1-c1ccco1	-	-	?	20µM	-
SMILES	VDR inhibitor	PI4K2A inh	PLK1 PBD inh	GLS inhibitor	KAT2A inh
CC1=NN(c2ccc(C)cc2)C(=O)/C1=C\C=C\c1ccccc1	79µM	-	-	-	-
Cc1ccc(OCc2nc(C#N)c(N3CCN(Cc4ccccc4)CC3)o2)cc1	-	-	26.7µM	-	-
Cc1ccccc1NC1=C/C(=N\S(=O)(=O)c2cccs2)c2ccccc2C1=O	-	?	19µM	-	-
O=C(NNC(=S)Nc1ccc(C(=O)O)c(O)c1)c1ccncc1	?	-	27µM	-	.
COc1cc(-c2nnc(SCC(=O)N3c4ccccc4Sc4ccccc43)o2)cc(OC)c1OC	-	-	-	-	-
O=C1NC2c3c(Cl)sc(Cl)c3C(=O)C2O1 (centres undefined)	?	-	15µM	?	.
Cc1cccc(-n2c3nc(=O)[nH]c(=O)c-3cc3cc([N+](=O)[O-])ccc32)c1	-	-	10.6µM	-	-
COC(=O)c1ccc(/C=N/NC(=S)NC(C)C)cc1	25µM	-	13µM	-	-
C#CCNC(=O)C[C@@H]1C[C@@](CCC(=O)OCC)(C(=O)OCC)C2=CCCCN2C1=O	.	-	.	.	.
CCOC(=O)CSc1nc2c(c(=O)[nH]c(=O)n2C)n1C/C=C(/C)Cl	?	-	?	-	-
S=c1[nH]nc(C2CCCCC2)n1/N=C/c1ccccc1Br	-	-	12µM	-	-
O=C(c1ccc(S(=O)(=O)Cc2cc(F)ccc2F)c([N+](=O)[O-])c1)N1CCCCC1	?	-	?	-	-
COc1ccc(NC(=O)CN(C)C(=O)c2cc3c(s2)CCC3)cc1	-	-	7.5µM	-	?
CN(c1cccc(NC(=O)c2ccc(N(C)S(=O)(=O)c3ccccc3)cc2)c1)S(C)(=O)=O	?	-	12µM	?	-
O=C(O)c1ccccc1Nc1ccc(CCc2ccc(Cl)c(Cl)c2)cc1	35µM	.	.	.	11µM
N#CC1=C(c2ccccc2)/C(=C/c2ccccc2)OC1=O	?	-	1.1µM	-	-
Cc1onc(-c2c(F)cccc2Cl)c1C(=O)N1CCCC1	-	-	-	-	-
O=C1C=CC(=Nc2ccc3c(c2)C(=O)c2ccccc2-3)O1	-	-	-	-	.
Cc1sc(NC(=O)CCCC(=O)O)c(C(N)=O)c1-c1ccccc1	-	-	30µM	-	-
Cc1sc2ncnc(SCC(=O)NC(=O)c3cccn3C)c2c1C	-	-	17µM	-	-
CCC(=O)Oc1ccc2c(c1)CC[C@@H]1[C@@H]2CC[C@@]2(C)[C@H]1C[C@@H](OC(=O)CC)[C@@H]2OC(=O)CC	.	-	.	.	.
O=C(c1ccco1)c1coc2c1cc(O)c1ccccc12	-	-	30µM	-	-
Brc1ccc(-c2nc3ncccn3c2NC2CCCCC2)o1	-	-	21.2µM	-	-
N#CCCN1CCN(C(=S)c2ccc(-c3ccc(Cl)c(Cl)c3)o2)CC1	-	-	11µM	-	-
CCCCCCCC/C=C\CCCCCCCC(=O)NCCc1ccc(O)c(O)c1	?	-	24µM	-	?
SMILES	VDR inhibitor	PI4K2A inh	PLK1 PBD inh	GLS inhibitor	KAT2A inh
N=C1/C(=C\c2ccc(OC(=O)c3ccco3)cc2)C(=O)N=C2SC(N3CCCCC3)=NN12	?	-	?	-	-
Cc1ccccc1N/C(=N/S(=O)(=O)c1ccccc1)c1ccc(F)cc1	-	-	38µM	-	-
CN1[C@@H](Cc2ccccc2)COc2cc(N3CCCC3)ccc2S1(=O)=O	.	-	.	.	.
COC(=O)[C@H]1C[C@@]2(C#N)c3ccccc3N(C(=O)OC(C)(C)C)[C@H]2N1C(=O)OC(C)(C)C	.	-	.	.	.
NS(=O)(=O)c1ccc(NC(=S)N2CCN(c3cccc(Cl)c3)CC2)cc1	-	-	17µM	-	-
COc1ccc(C(CC(=O)O)NS(=O)(=O)c2ccc3c(c2)N(C(C)=O)CC(C)O3)cc1 (centres undefined)	-	-	27µM	-	-
CC(C)(C)c1ccc(C(=O)Nc2cc(Cl)ccc2C(=O)O)cc1	.	-	.	.	.
O=C(c1ccco1)N1CCC2(CC1)CN(c1cccc(-c3ccccc3)c1)C2	?	.	.	.	-
COCc1cc(N2CCCCC2)nc(-c2ccccc2)n1	?	-	27µM	-	-
O=C(O)CCc1ccc(-c2ccc(Br)cc2)o1	?	-	?	-	-
Cc1ccc(C(=O)CSc2nnc(N)s2)c(C)c1	-	-	-	-	-
